Out of some 320,000 compounds screened, about 2,100 (0.66%) were called active. Inconclusive results (about 53%) are left out. The call rests on the fitted dose curve; in most records, active means well fitted inhibition curve with a large enough effect in the signal ratio, with a control signal flat (not every such curve was filed as active); inconclusive means small, poorly fitted or top-dose-only effect, or effect the other way, or a change in a side signal; inactive means flat fitted curve, though single readings scatter; the % refers to the signal ratio. What follows is part of a selection rich in actives, with near analogues and random picks from the rest.
Assay: qHTS Assay for Lipid Storage Modulators in Drosophila S3 Cells;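 on cell number change: cells counted by Cell Tracker Red CMTPX staining in the red channel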; on lipid storage change, negative = inhibition: on the % scale 0 is the no-effect control and ±100 the full control effect
Conditions: BODIPY lipid droplet fluorescence, 18-24 h, cells fed with added oleic acid; cell number change: measured here: cell count max response; series mostly up to 46.1 µM; lipid storage change, negative = inhibition: at the top concentration
How it was run: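 Drosophila S3 cells loaded with oleic acid (400 uM, as added) and compounds at several concentrations; lipid droplets imaged by 488-nm laser-scanning cytometry, 500–530 nm intensity and object ratio to cell channel. Percent activity normalized to 20 uM Triacsin C.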
Potency means the concentration at half of the fitted maximal effect.

Row | SMILES | lipid storage change, negative = inhibition | cell number change | Potency | outcome
1 | CC(C)(C)c1ccc(Cn2nnc3c(=O)[nH]c(C4CCN(C(=O)c5ccco5)CC4)nc32)cc1 | – | -8.06% | 20.6 µM (active) | –
2 | O=C(NC(CCl)c1ccccc1)c1ccc(Cl)cc1 (stereo not drawn) | 1.15% (inactive) | 13.4% | – | –
3 | CC1CCCCC1NC(=O)CSc1nc2ccccc2[nH]1 (stereo not drawn) | 5.65% (inactive) | 3.6% | – | –
4 | N=c1n(CCN2CCCC2)c2ccccc2n1CC(O)c1ccco1 (stereo not drawn) | – | 7.5% | 23.1 µM (active) | –
5 | CCOC(=O)C1=NNC2C(=O)N(CC)C(=O)C12 (stereo not drawn) | – | 12.2% | 13 µM (active) | –
6 | CC[C@@H](NS(=O)(=O)c1ccc(C)cc1)C(=O)Oc1ccc2c3c(c(=O)oc2c1)CCC3 | -5.22% (inactive) | 4.66% | – | –
7 | O=C(NCc1c(Cl)cccc1Cl)c1ccc2nnsc2c1 | 0.193% (inactive) | 12.5% | – | –
8 | CCn1c(CCNC(=O)c2ccco2)nc2ccccc21 | 2.45% (inactive) | -11.3% | – | –
9 | Cc1cc(Br)cc2c1NC(=O)C2(O)CC(=O)c1ccco1 (stereo not drawn) | 9.35% [at 9.22 µM] (inactive) | 3.68% | – | –
10 | COc1ccc(CCNC(=O)CN(C)S(=O)(=O)c2cccc3nsnc23)cc1OC | 1.44% (inactive) | 0.234% | – | –
11 | O=C(CNC(=O)c1ccco1)Nc1ccncc1 | – | – | – | inactive
12 | CCCn1c(O)c(N=NC(=O)CNC(=O)c2cccnc2)c2ccccc21 | 22.8% (inactive) | 6.42% | – | –
13 | CCOc1ccc(C(C)=O)cc1CSC(=N)N | 3.16% (inactive) | 0.606% | – | –
14 | Cc1cccc(C)c1NS(=O)(=O)c1ccc(-c2ccc(=O)[nH]n2)o1 | – | -21.6% | 16.4 µM (active) | –
15 | Cc1cc(NC(=O)C(C)SCC(=O)Nc2nc3c(F)cc(F)cc3s2)no1 (stereo not drawn) | -0.525% (inactive) | -16.6% | – | –
16 | COc1ccc(N(C)S(=O)(=O)c2cccc(C(=O)Nc3nnc(C4CC4)s3)c2)cc1 | -3.22% (inactive) | – | – | –
17 | COc1ccc(C(=O)CN2CCN(c3ccc(Cl)cc3)CC2)cc1OC | -17.5% (inactive) | 16.9% | – | –
18 | COc1nc(N2CCCC2)nc(-n2nnc(C(C)=O)c2C)n1 | 5.12% (inactive) | 9.7% | – | –
19 | COc1ccc(CC2S/C(=N/N=C/c3ccc(O)cc3)NC2=O)cc1 (stereo not drawn) | -8.38% (inactive) | 8.53% | – | –
20 | O=C(CSc1nccc(=O)[nH]1)Nc1ccc(N2CCOCC2)cc1 | 10.1% (inactive) | 4.96% | – | –
21 | COc1ccc(CCNC(=O)c2ccc3c(c2)NC(=O)C(CSCc2cc(C)ccc2C)N3)cc1OC (stereo not drawn) | – | 3.36% | 23.1 µM (active) | –
22 | CC1=CC2=NC(=O)/C(=C\c3ccc(-c4ccc(Cl)cc4)o3)C(=N)N2O1 | -14% (inactive) | 5.59% | – | –

Row | SMILES | lipid storage change, negative = inhibition | cell number change | Potency | outcome
23 | COCCn1c(SCC(=O)c2c(N)n(C3CC3)c(=O)[nH]c2=O)nnc1-c1ccc(Cl)cc1 | – | -5.22% | – | inactive
24 | O=C(CCCCC(=O)NCCCc1ccccc1)NCCCc1ccccc1 | – | -16.3% | 20.6 µM (active) | –
25 | CC(C)Sc1nc2c(c(=O)[nH]c(=O)n2C)n1Cc1ccccc1 | -2.37% (inactive) | – | – | –
26 | Cc1ccc2c(c1)C1CN(C)CCC1N2S(=O)(=O)c1cccc(F)c1 (stereo not drawn) | – | -8.15% | 14.6 µM (active) | –
27 | Cc1ccnc(NC(=O)CCC(=O)N(CC(=O)NC(C)(C)C)c2ccc3c(c2)OCCO3)c1 | -7.53% (inactive) | 5.82% | – | –
28 | CCCN(CCC)S(=O)(=O)c1nc2nc(C)cc(C)n2n1 | -0.0183% (inactive) | 8.75% | – | –
29 | O=C(NC(Cc1ccccc1)C(=O)O)/C(=C/c1ccco1)NC(=O)c1cccc(Br)c1 (stereo not drawn) | -22% (inactive) | -18% | – | –
30 | O=C(NCc1ccco1)/C(=C/c1cccc(C(F)(F)F)c1)c1nc2ccccc2[nH]1 | 2.93% (inactive) | -4.5% | – | –
31 | COc1ccc(Cc2nc3ccccc3[nH]c2=O)cc1 | – | – | 3.26 µM (active) | –
32 | COC(=O)c1ccc(-c2nc(O)c(C)s2)cc1 | – | – | – | inactive
33 | Cn1cc(CCC(=O)N2CCCC(CCC(=O)NCc3ccccc3F)C2)cn1 (stereo not drawn) | 6.07% (inactive) | 3.88% | – | –
34 | Cc1nn(CCCC(=O)NCc2ccco2)c(=O)c2nn(-c3ccccc3)c(C)c12 | 15.5% (inactive) | – | – | –
35 | CCN(CC)c1ccc(C2NC(=O)NC(C)=C2C(=O)Nc2ccccc2)cc1 (stereo not drawn) | – | -25.6% | 1.64 µM (active) | –
36 | N#Cc1cncc(-c2ccc3c(c2)OCCOCCOCCOCCOCCO3)n1 | 9.67% (inactive) | 3.78% | – | –
37 | CCC(C)[C@H](NC(=O)NCc1ccccc1Cl)C(=O)O (stereo partly drawn) | – | -0.143% | 29.1 µM (active) | –
38 | O=C1Cc2ccccc2C(=O)N1c1cccc(Cl)c1 | – | 10.3% | – | inactive
39 | Cc1ccc(NC(=O)CSc2ccccc2NC(=O)c2ccccc2Cl)cc1Cl | 8.64% (inactive) | 13.7% | – | –
40 | Cc1ccc(S(=O)(=O)CC2CSc3nc(N)cc(=O)n32)cc1 (stereo not drawn) | -8.79% (inactive) | 2.18% | – | –
41 | Cc1ccccc1OCC1CNC(=O)O1 (stereo not drawn) | 1.82% (inactive) | 6.67% | – | –
42 | CC(C)C(=O)Nc1ccc(C(=O)N2CCN(C(=O)c3ccco3)CC2)cc1 | – | 6.86% | 4.61 µM (active) | –
43 | O=C(/C=C/c1ccc([N+](=O)[O-])cc1)c1cccs1 | 7.23% (inactive) | 1.74% | – | –
44 | CCOC(=O)CNC(=O)CSc1nnc(-c2ccco2)n1Cc1ccco1 | – | -21.7% | – | inactive

Row | SMILES | lipid storage change, negative = inhibition | cell number change | Potency | outcome
45 | C[N+]1(CCC(=O)c2ccccc2)CCCCC1 | -1.35% (inactive) | 3.5% | – | –
46 | CCOC(=O)/C(C#N)=C/N1CCOCC1 | -5.47% (inactive) | -2.81% | – | –
47 | COCCN1C(=O)C(O)=C(C(=O)c2ccco2)C1c1cccc(Oc2ccccc2)c1 (stereo not drawn) | 3.16% (inactive) | 11.9% | – | –
48 | Cc1c(C(=O)O)oc2ccc(S(=O)(=O)N3CC(C)CC(C)C3)cc12 (stereo not drawn) | 8.14% (inactive) | 24.2% | – | –
49 | O=C1CCC(C(=O)NCc2ccccc2)N1 (stereo not drawn) | -8.49% (inactive) | 7.41% | – | –
50 | Cc1ccc(NC(=O)C2(c3ccccc3)CCOCC2)cc1 | – | 16.3% | – | inactive
51 | COCCN(C(=S)Nc1ccccc1OC)C(C)c1cccs1 (stereo not drawn) | 18.6% (inactive) | 10.3% | – | –
52 | COc1ccc2oc(=N)c(C(=O)NCc3ccccc3)cc2c1 | -29.1% (inactive) | 8.47% | – | –
53 | O=C(COC(=O)CC12CC3CC(CC(Br)(C3)C1)C2)NC(=O)NCc1ccco1 | -0.115% (inactive) | -9.1% | – | –
54 | CN(C)S(=O)(=O)c1ccc(C(=O)Nc2ccc(S(=O)(=O)NC3=NCCCCC3)cc2)cc1 | – | – | – | inactive
55 | O=C1NC(c2ccccc2)=C(c2ccc3ccccc3n2)C(c2ccccc2)N1 (stereo not drawn) | 9.51% (inactive) | -0.112% | – | –
56 | CC(C)(C)NC(=O)c1cc(-c2ccccc2)n[nH]1 | – | – | – | inactive
57 | CC(C)(C)[C@H]1CCC(=O)N([C@H](CC#N)Cc2ccccc2)CC1 | – | -9.71% | 0.326 µM (active) | –
58 | CCOc1ccc(CCNC(=O)c2cccc(-n3cnnn3)c2)cc1OCC | – | -24.8% | 0.0731 µM (active) | –
59 | CNc1oc(C)nc1S(=O)(=O)c1ccccc1 | – | 3.59% | 32.6 µM (active) | –
60 | COc1ccc(NS(=O)(=O)c2cccc(C(=O)NCC3(N4CCOCC4)CCCCC3)c2)cc1 | -19.7% (inactive) | 1.17% | – | –
61 | COc1ccc(/C=C(\C#N)C(=O)NCc2ccccc2)cc1 | 3.79% (inactive) | -4.49% | – | –
62 | CC12CCC(c3c(C(=O)N4CCOCC4)nn(-c4ccccc4)c31)C2(C)C (stereo not drawn) | – | 15.9% | – | inactive
63 | Cc1ccccc1-n1c(SCC(=O)O)nc2sc3c(c2c1=O)CCCC3 | 3.4% (inactive) | – | – | –
64 | Nc1cc(N)nc(SCC(=O)N2CCCCC2)n1 | 6.72% (inactive) | 2.45% | – | –
65 | CCN(CC)S(=O)(=O)c1ccc(C(=O)NCCCN=C2NS(=O)(=O)c3ccccc32)cc1 | 3.19% (inactive) | 17.2% | – | –
66 | CSCC(=O)N1CCCC(N2CCN(c3cccc(C(F)(F)F)c3)CC2)C1 (stereo not drawn) | – | 7.35% | 13 µM (active) | –

— PubChem BioAssay AID2685 (National Center for Advancing Translational Sciences (NCATS), 2010)
